Screening data from PubChem.
TDP1 inh = TDP1 (human) enzyme inhibition; 350,000 compounds, 0.28% hits; recombinant TDP1, AlphaScreen DNA substrate cleavage; Potency, µM (top dose mostly 130 µM), hits mostly inhibitors; AID 485290; also: nearly all actives have a fitted effect of over 40% in size
Target sequence (Q9NUW8 whole entry, looked up): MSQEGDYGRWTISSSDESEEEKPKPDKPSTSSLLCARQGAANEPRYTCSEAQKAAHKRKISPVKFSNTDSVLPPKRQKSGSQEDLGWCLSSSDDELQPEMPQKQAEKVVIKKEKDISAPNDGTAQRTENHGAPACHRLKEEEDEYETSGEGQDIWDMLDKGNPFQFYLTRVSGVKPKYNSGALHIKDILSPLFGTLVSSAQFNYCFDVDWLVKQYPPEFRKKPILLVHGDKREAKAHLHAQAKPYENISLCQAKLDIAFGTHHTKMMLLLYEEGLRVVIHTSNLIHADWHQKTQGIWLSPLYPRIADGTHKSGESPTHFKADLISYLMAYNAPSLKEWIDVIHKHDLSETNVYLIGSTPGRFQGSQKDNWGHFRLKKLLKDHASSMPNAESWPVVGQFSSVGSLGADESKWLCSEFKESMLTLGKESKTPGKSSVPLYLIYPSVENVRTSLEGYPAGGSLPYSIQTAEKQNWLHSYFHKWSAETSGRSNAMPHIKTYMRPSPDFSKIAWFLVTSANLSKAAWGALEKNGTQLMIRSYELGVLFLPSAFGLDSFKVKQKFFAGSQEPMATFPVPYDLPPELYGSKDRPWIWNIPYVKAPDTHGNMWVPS
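Recombinant human Tdp1 (E. coli-expressed, 1 nM final) preincubated with compounds 15 min at room temperature, then 5'-biotin/3'-phosphotyrosine-FITC DNA substrate (15 nM final) added for 5 min. AlphaScreen beads (10 ug/ml final) added 10 min; cleavage lowers signal.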
IL1B secr inh = blocks inflammasome-driven IL-1 beta release. THP-1 LPS/ATP IL-1B secretion, AlphaLISA, 16 h; stronger effect = lower value. activity change, % at 57.5 µM. 360,000 compounds, 4.7% hits. AID 743279; in the data active = activity change below about -50%; inconclusive = mostly about -30% to -49%
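THP-1 cells pretreated 1 hr with compounds (up to 57.5 uM final), then stimulated with LPS (250 ng/mL final) plus ATP (1.25 mM final); secreted IL-1B measured by AlphaLISA after 16 hr, decreased signal indicating inhibition.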
DT40 TDP1 CPT = growth inhibition of DT40 Tdp1-/-;hTDP1 cells with camptothecin (screen for TDP1 inhibitors); chicken DT40 Tdp1-/-;hTDP1 cells + 20 nM CPT, ATP luminescence, 48 h; Potency, µM (top dose mostly 46.2 µM), most hits filed as inhibitors; 420,000 compounds, 12% hits; AID 686979; also: nearly all actives have a fitted effect of over 55% in size
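Cell growth measured by CellTiter-Glo luminescence after a minimum 48 h, 37 C compound exposure with 20 nM CPT in Tdp1-knockout DT40 cells stably expressing hTDP1, seeded 400/well; qHTS titration format.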
Giardia kill = Giardia lamblia killing. Giardia lamblia trophozoite viability. 340,000 compounds, 0.15% hits. activity change, % at 7.66 µM, hits read low; in the data active = activity change below about -80%; inconclusive = between about -30% and that limit;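 also: parasites exposed to compound for two days anaerobically before the ATP read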
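Compounds were tested on trophozoites seeded at 100 cells/well and held 48 hrs at 37 deg C anaerobically. An ATP-based luminescent kit measured the remaining live cells.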
ELG1 repair inh = inhibitors of ELG1-dependent DNA repair in HEK293T cells; HEK293T ELG1-luciferase reporter, luminescence, 16 h; DNA damage induced by 5-fluorouridine; Potency, µM (series often up to 46.1 µM), actives largely listed as inhibitors; 330,000 compounds, 2.3% hits; AID 504467; also: nearly all actives have a fitted effect of over 55% in size
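DMSO vehicle served as the neutral condition. Each well held 2,000 cells given 5-fluorouridine plus compound; after 16 hr at 37 °C/5% CO2, ONE-Glo was added and luciferase measured 30 min later.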
DT40 TDP1 no CPT = qHTS for Inhibitors of human tyrosyl-DNA phosphodiesterase 1 (TDP1): qHTS in cells in absence of CPT; DT40 Tdp1-/- hTDP1 cells, no CPT, ATP luminescence, 48 h; Potency, µM (series often up to 46.2 µM), most hits filed as inhibitors; AID 686978, 2013; 420,000 compounds, 15% hits; also: nearly all actives have a fitted effect of over 55% in size
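Seeded 400 DT40-hTDP1 cells/well (vehicle DMSO, no 20 nM CPT); pinned compounds; ≥48 hr at 37 °C; CellTiter-Glo luminescence as viability measure.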
Numbers stand for hits. Rows were chosen to be rich in hits. Some 19% of all compounds tested hit in one or more screens of this group. Unless noted, calls follow the shape of the dose curve; as a rule, active = well fitted curve in the direction sought with a large enough effect; inconclusive = small, poorly fitted or top-dose-only effect, or another doubt; inactive = no such curve, though single readings can be large; an effect the other way counts as inactive or inconclusive.

`COc1ccccc1CNS(=O)(=O)c1ccc2c(c1)N(C(C)=O)CC(C)S2` (stereo not given) gave TDP1 inh inactive, IL1B secr inh inactive, DT40 TDP1 CPT inactive, Giardia kill inactive, ELG1 repair inh inactive and DT40 TDP1 no CPT inconclusive.
Screening CCOC(=O)c1c(C)[nH]c(C(C)=NNC(=O)c2cccs2)c1C returned TDP1 inh inactive, IL1B secr inh inactive, DT40 TDP1 CPT 12µM, Giardia kill inactive, ELG1 repair inh inconclusive and DT40 TDP1 no CPT 6.5µM.
`Cc1ccccc1NC(=O)CSc1nc(N2CCCCC2)nc(N2CCCCC2)n1` gave TDP1 inh inactive, IL1B secr inh inactive, DT40 TDP1 CPT inconclusive, Giardia kill inactive, ELG1 repair inh inactive and DT40 TDP1 no CPT inactive.
O=C(c1cccc(Cl)c1)N1CCN(c2ncccn2)CC1 was read as IL1B secr inh inactive, DT40 TDP1 CPT inactive, Giardia kill inactive, ELG1 repair inh inactive and DT40 TDP1 no CPT inactive.
For C=C[C@H]1C(C(=O)OCC)=CC[C@@H](c2ccccc2)N1S(=O)(=O)c1ccc(C)cc1 the results were IL1B secr inh inactive, DT40 TDP1 CPT 23µM and DT40 TDP1 no CPT 21µM.
`O=C(O)CC(C(=O)O)c1ccc(OCCCCOc2ccc(C(CC(=O)O)C(=O)O)cc2)cc1` (stereo not given) gave TDP1 inh 28µM, IL1B secr inh inactive, DT40 TDP1 CPT inactive, Giardia kill inactive, ELG1 repair inh inactive and DT40 TDP1 no CPT inactive.
For Cc1ccc(N2CCN(Cc3ccccc3)CC2=O)c(C)c1 the results were IL1B secr inh inactive, DT40 TDP1 CPT inactive, Giardia kill inactive, ELG1 repair inh inactive and DT40 TDP1 no CPT inactive.
Screening CC(C)Cn1cnc2c(SCc3ccccc3Cl)nc(N)nc21 returned IL1B secr inh inconclusive, DT40 TDP1 CPT inconclusive, Giardia kill inactive and DT40 TDP1 no CPT inconclusive.
For NC(=O)C1CCN(C(=O)C2CCN(C(=O)Nc3ccccc3)CC2)CC1 the results were TDP1 inh inactive, IL1B secr inh inactive, DT40 TDP1 CPT inactive, Giardia kill inactive, ELG1 repair inh inactive and DT40 TDP1 no CPT inactive.
Screening CCO[C@H]1OC(C(=O)NCc2nc3ccccc3[nH]2)=C[C@@H](C)[C@@H]1CCCO returned TDP1 inh inactive, IL1B secr inh inactive, DT40 TDP1 CPT inconclusive, Giardia kill inactive, ELG1 repair inh inactive and DT40 TDP1 no CPT inconclusive.
For CCOC(=O)c1c(C)[nH]c(C)c1S(=O)(=O)N1CCC(C(=O)Nc2ccc(OC)c(OC)c2)CC1 the results were TDP1 inh inactive, DT40 TDP1 CPT inactive and DT40 TDP1 no CPT inactive.
For O=S(=O)(NCc1nnc2n1CCN(Cc1ccccc1Cl)CC2)c1ccccc1 the results were DT40 TDP1 CPT inactive and DT40 TDP1 no CPT inconclusive.
`Cc1ccc2c(c1)C(=O)C(=O)N2Cc1ccc(Cl)cc1` gave TDP1 inh inactive, IL1B secr inh inactive, DT40 TDP1 CPT 0.731µM, Giardia kill inactive, ELG1 repair inh inconclusive and DT40 TDP1 no CPT 0.92µM.
`CCOc1ccc2nc(NC(=O)c3cccc(N4C(=O)CCC4=O)c3)sc2c1` gave IL1B secr inh inactive, DT40 TDP1 CPT inactive and DT40 TDP1 no CPT inconclusive.
COc1ccc(-c2nc3cnc(N4CCN(C)CC4)nc3n(CCC#N)c2=O)cc1 was read as DT40 TDP1 CPT inactive and DT40 TDP1 no CPT 23µM.
Cc1nnc(N2CCCC(C(=O)Nc3cccc(C(F)(F)F)c3)C2)c2nn(-c3ccccc3)c(C)c12 (stereo not given) was read as TDP1 inh inactive, DT40 TDP1 CPT inconclusive and DT40 TDP1 no CPT 20.6µM.
CCOc1ccc(-c2cc(NC(=O)c3ccccc3)c(C(=O)OC)s2)cc1 was read as TDP1 inh inactive, DT40 TDP1 CPT inconclusive and DT40 TDP1 no CPT 11.6µM.
Screening CCOC(=O)c1c(NC(=O)COC(=O)c2ccc(O)cc2)sc(C(=O)N(C)C)c1C returned TDP1 inh inactive, IL1B secr inh inactive, DT40 TDP1 CPT inconclusive, Giardia kill inactive, ELG1 repair inh inconclusive and DT40 TDP1 no CPT 23µM.
Screening Cc1ccc(C)c(NC(=O)CN(C)C(=O)c2cccc(S(=O)(=O)N3CCN(Cc4ccccc4)CC3)c2)c1 returned TDP1 inh inactive, IL1B secr inh inactive, DT40 TDP1 CPT 18µM, Giardia kill inactive, ELG1 repair inh inconclusive and DT40 TDP1 no CPT 12µM.
Screening Cc1ccc(NC(=O)CN(C)C2CCCCC2)cc1Br returned TDP1 inh inactive, IL1B secr inh inactive, DT40 TDP1 CPT inconclusive, Giardia kill inactive, ELG1 repair inh inactive and DT40 TDP1 no CPT 18.4µM.
C1=CC(c2cc3ccccc3o2)OC(CCc2ccccc2)C1 (stereo not given) was read as IL1B secr inh inactive, DT40 TDP1 CPT inactive, Giardia kill inactive, ELG1 repair inh inactive and DT40 TDP1 no CPT inactive.
For CC(C)C[C@@H](CN1CCC[C@@H]1CN1C(=S)NC[C@@H]1Cc1ccccc1)N1C[C@H](Cc2ccc(O)cc2)N(CC2CCCCC2)C1=S the results were IL1B secr inh inactive, DT40 TDP1 CPT inconclusive and DT40 TDP1 no CPT 23.1µM.
CCOc1ncccc1C(=O)OCC(=O)NCCc1ccc(S(N)(=O)=O)cc1 was read as TDP1 inh inactive, IL1B secr inh inactive, DT40 TDP1 CPT inactive, Giardia kill inactive, ELG1 repair inh inactive and DT40 TDP1 no CPT inactive.
`CC1(C)Cc2c(cnn2-c2ccccc2)-c2c1c1ccccc1n2CC(O)CCl` (stereo not given) gave TDP1 inh inactive, IL1B secr inh inactive, DT40 TDP1 CPT inconclusive, Giardia kill inactive, ELG1 repair inh 26µM and DT40 TDP1 no CPT inconclusive.
`c1nc(NC2CCNCC2)c2cc(-c3ccc4c(c3)OCO4)ccc2n1` gave TDP1 inh inactive, DT40 TDP1 CPT inconclusive and DT40 TDP1 no CPT 15µM.
`O=C(NC1CCCCC1)N1CCC(n2c(=O)[nH]c3ccccc32)CC1` gave TDP1 inh inactive, IL1B secr inh inactive, DT40 TDP1 CPT inconclusive, Giardia kill inactive, ELG1 repair inh inconclusive and DT40 TDP1 no CPT inactive.
Screening COc1ccc(Cl)cc1Nc1nc(Cl)nc(NCCO)n1 returned IL1B secr inh inactive, DT40 TDP1 CPT inconclusive and DT40 TDP1 no CPT inconclusive.
Cc1ccc(C(=O)Nc2cccc(C(F)(F)F)c2)cc1Nc1cncnc1 was read as IL1B secr inh inactive, DT40 TDP1 CPT inconclusive, Giardia kill inactive, ELG1 repair inh inconclusive and DT40 TDP1 no CPT 15µM.
